According to PubChem BioAssay AID488857 (Sanford-Burnham Center for Chemical Genomics, 2010):
The campaign covered roughly 1,400 compounds. About 560 (40%) were called active. So high a share suggests a set chosen from earlier hits. Some of the results follow. Unmarked numbers belong to inactive results.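 How the source made its calls: active means mean inhibition over duplicate tests at 10 µM above 50%; inactive means the rest.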

Assay: ASC/caspase-1 reporter retest in S. cerevisiae at one dose, specificity check for NALP1 project (AID 488857)
Conditions: S. cerevisiae ASC/Caspase-1, beta-galactosidase luminescence, 24 h; at 10 µM; active compounds read high
O=C(CN1CCc2ccccc2C1)NCc1ccco1 showed an inhibition of 36.3%.
With CCOc1ccc(N=c2oc3cc(O)ccc3cc2C(=O)NCC2CCCO2)cc1 (stereo unspecified) the inhibition was 33%.
With CSc1nc(C)cc(OCCO)n1 the inhibition was 40.9%.
With O=C1c2ccccc2C(Nc2ccc(Cl)cn2)N1Cc1ccccc1 (stereo unspecified) the inhibition was 52.1% (active).
For Cc1nc([N+](=O)[O-])c(Br)n1CC(=O)c1ccc(Cl)cc1, the inhibition was 37.6%.
Work on CN(C#N)c1nc(Cl)nc(Nc2cccc(Cl)c2)n1 yielded an inhibition of 28.1%.
With CN1CCc2cccc3c2[C@@H]1Cc1ccc(O)c(O)c1-3 the inhibition was 67% (active).
In the case of COc1ccc(-c2nc(N)n(S(=O)(=O)c3ccc(C)cc3)n2)cc1, the inhibition is reported as 63.5% (active).
In the case of CCOc1ccc(C(=O)C(CN2CCOCC2)c2ccccc2)cc1 (stereo unspecified), the inhibition is reported as 52.9% (active).
Compound O=C(O)C1(c2ccccc2)CCN(S(=O)(=O)c2ccc(Br)cc2)CC1 has an inhibition of 29.4%.
For COc1ccc2c(c1)C1=NN(/C(C)=C/C(C)=O)C(c3cccc(F)c3)C1CC2 (stereo unspecified), the inhibition was 47.5%.
With C=CCc1cc(Cl)ccc1OCCOCCNCCOC the inhibition was 50.9% (active).
With N/C(Cc1ccccc1)=N\OC(=O)c1cccc2ccccc12 the inhibition was 51.2% (active).
In the case of COc1ccccc1OCC(=O)NCCSCc1ccccc1Cl, the inhibition is reported as 65.5% (active).
For COc1ccccc1OCC(=O)NCCSCc1cccc(Cl)c1, the inhibition was 61.4% (active).
Compound Cc1ccc(S(=O)(=O)N[C@@H](Cc2ccccc2)C(=O)CCl)cc1 has an inhibition of -4.2%.
CCCNCC1COc2ccccc2O1 (stereo unspecified) showed an inhibition of 37.9%.
For COC(=O)c1cccc(NC(=O)/C=C/c2ccc3c(c2)OCO3)c1, the inhibition was 77.6% (active).
With CN(C)CCNC(=O)COc1ccc(Cl)cc1Cl the inhibition was 28.3%.
CC(=O)OCC(=O)[C@H]1CC[C@H]2[C@@H]3CC=C4C[C@@H](O)CC[C@]4(C)[C@H]3CC[C@]12C showed an inhibition of 32.5%.
CCOC(=O)c1cnc2ccccc2c1Nc1cc(C(=O)O)ccc1C gave an inhibition of 28.2%.
In the case of CC(C)CN=C(NS(=O)(=O)c1ccccc1)C(Cl)(Cl)Cl, the inhibition is reported as 51.1% (active).
For CCN(C(=O)[C@@H]1CCCN1C(=O)c1cccs1)c1nc2cc(Cl)ccc2s1, the inhibition was 62.6% (active).
In the case of O=C(NC1CCCCC1)c1noc2c1CCCCC2, the inhibition is reported as 71.2% (active).
For Cc1cc(C)n(C(C[N+](=O)[O-])c2ccc(Cl)cc2)n1 (stereo unspecified), the inhibition was 99.2% (active).
For CCCc1nn(C)c(C(=O)Nc2cccc(C)c2)c1Cl, the inhibition was 65.5% (active).
In the case of CCCCCCOc1ccc(/C(C)=N/NC2=NCCN2)cc1, the inhibition is reported as 80.3% (active).
Work on O=C(CN1CCN(c2ccccc2)CC1)Nc1ccc2c(c1)CCC2 yielded an inhibition of 21.1%.
In the case of Cc1ccc(NC2(C#N)C(=O)Nc3ccccc32)cc1 (stereo unspecified), the inhibition is reported as 38.2%.
CC(C)CC(=O)N1CCN(S(=O)(=O)c2ccccc2)CC1 gave an inhibition of 35.2%.
With Cc1cc(Cl)c(OCCCn2ccnc2)c(Br)c1 the inhibition was 64.8% (active).
With O=[N+]([O-])c1ccc(NC(=S)NCCc2ccc(F)cc2)cc1 the inhibition was 96.3% (active).
With O=C(CN1CCCCC1)Nc1cccc(Oc2ccccc2)c1 the inhibition was 38.8%.
With Cc1ccc(C(C)C)cc1OCCN1CCCC1 the inhibition was 54.6% (active).
Compound O=C(O)c1ccc2c(c1)N(Cc1cccc(F)c1)C(=O)CS2 has an inhibition of 19.6%.
For COc1ccc(/C=C\c2onc(C)c2S(=O)(=O)N2CCC(C(=O)NCc3ccco3)CC2)cc1, the inhibition was 42%.
In the case of CSC1=N/C(=C\c2cccnc2)C(=O)N1c1ccccc1, the inhibition is reported as 37.9%.
In the case of COC1=C(Nc2ccc(O)cc2)C(=O)c2ccccc2C1=O, the inhibition is reported as 40.2%.
CCn1ncc([N+](=O)[O-])c1C(=O)Nc1ccc(C(=O)N2CCCCC2)cc1 gave an inhibition of 43.9%.
For CC(/C=N/NC(=O)c1c(Br)cnn1C)=C\c1ccccc1, the inhibition was 56.6% (active).
Compound COc1cccc(C(=O)N2CCCC(c3nc(-c4cccs4)no3)C2)c1 (stereo unspecified) has an inhibition of 22.3%.
For COc1cc(NC(=O)c2cccs2)cc(OC)c1, the inhibition was 82% (active).
CCOC(=O)c1cc([N+](=O)[O-])c([N+](=O)[O-])cc1NC(C)=O showed an inhibition of 22.4%.
In the case of COC(=O)c1ccc(C(=O)OC)c(NC(=O)CN2CCN(c3ccccc3OC)CC2)c1, the inhibition is reported as 49.2%.
In the case of O=C(CN1CCCCC1)Nc1nc(-c2ccc(F)c(F)c2)cs1, the inhibition is reported as 55.9% (active).
In the case of Oc1ccccc1C1N=C(c2ccccc2)NC(c2ccccc2)=N1, the inhibition is reported as 28.9%.
In the case of CCC(C)C(=O)N1c2ccccc2C(=C2SC(C(=O)OC)=C(C(=O)OC)S2)C(=S)C1(C)C (stereo unspecified), the inhibition is reported as 51.8% (active).
O=C(NCc1cccnc1)C1CCN(S(=O)(=O)c2cccnc2)CC1 gave an inhibition of 42.8%.
CCc1ccc(C(=O)NCc2ccc(Cl)cc2Cl)cc1 showed an inhibition of 49.6%.
In the case of O=C1C(Cl)=C(N2CCN(c3ccccc3[N+](=O)[O-])CC2)C(=O)c2ccccc21, the inhibition is reported as 68.8% (active).
For CCCn1c(-c2cccnc2Cl)nc2cc(Cl)c(Cl)cc21, the inhibition was 47.9%.
Compound CCOC(=O)c1c(C(F)(F)C(F)(F)C(F)(F)C(F)(F)F)n[nH]c1C has an inhibition of 25.5%.
In the case of COc1ccc(NC(=S)SC)cc1OC, the inhibition is reported as 60.2% (active).
With COc1ccc(-c2nc3c(c(=O)[nH]c(=O)n3Cc3ccccc3)n2C)cc1 the inhibition was 41%.
Work on CC(C)Oc1ccc(OCCNC2CCCC2)cc1 yielded an inhibition of 45.6%.
Compound CN(C)Cc1ccccc1COc1ccccc1 has an inhibition of 31.8%.
In the case of C=C1SC(Nc2c(C)cccc2C)=NC12CCCCC2, the inhibition is reported as 47.3%.
Work on COc1cccc(/C=N/NC(=O)CNC(=O)C2COc3ccccc3O2)c1O (stereo unspecified) yielded an inhibition of 42.9%.
Work on O=c1ncn(-c2cccc(F)c2)c2ncccc12 yielded an inhibition of 35.6%.
With CS(=O)(=O)c1nc(-c2ccco2)cc(C(F)(F)F)n1 the inhibition was 90.7% (active).
With COc1ccc(C(=O)O/N=C(\N)Cc2ccc(Cl)cc2Cl)cc1OC the inhibition was 72.4% (active).
In the case of FC(F)(F)C(F)(F)c1nnc2ccc(-n3ccnc3)nn12, the inhibition is reported as 33.5%.
Work on COC(=O)C1(C(C[N+](=O)[O-])c2ccc(C)cc2)C(=O)NCC1c1ccco1 (stereo unspecified) yielded an inhibition of 49%.
In the case of O=C1N/C(=N\N=C\c2cccnc2)SC1Cc1ccc(SC(F)F)cc1 (stereo unspecified), the inhibition is reported as 29.8%.
Compound COc1ccc(-c2nc3cnccn3c2Nc2ccc(C)cc2)cc1 has an inhibition of 37.3%.
For S=C1SCN(Cc2cccnc2)CN1Cc1cccnc1, the inhibition was 89.2% (active).
Work on COC(=O)Nc1nc(C)c(C(=O)c2ccccc2)s1 yielded an inhibition of 47.8%.
For CCc1cc(OCCCCNCc2ccccc2)ccc1Cl, the inhibition was 44.5%.
For Cc1ccc(NC(=O)CSC2=Nc3ccccc3C3CC=NN23)c(C)c1 (stereo unspecified), the inhibition was 56.6% (active).
With Cc1nc(N)sc1N=Nc1ccc(Br)cc1 the inhibition was 68.5% (active).
In the case of O=C(/C=C/c1ccccc1Cl)c1ccc[nH]1, the inhibition is reported as 67.8% (active).
In the case of CN(C)CCCN(C(=O)CCOc1ccccc1)c1nc2c(F)cccc2s1, the inhibition is reported as 56% (active).
With Fc1ccccc1-c1ccc(/C=N/Nc2nc3ccccc3[nH]2)o1 the inhibition was 70% (active).
In the case of CS(=O)(=O)N(CC(=O)Nc1ccccc1Sc1ccccc1)C1CCCCC1, the inhibition is reported as 19.4%.
With COC(=O)c1ccc(C(=O)OC)c(NC(=O)COC(=O)C2CCCCC2)c1 the inhibition was 35.8%.
With COc1ccc(/C=N/OC(=O)Nc2ccccc2)cc1[N+](=O)[O-] the inhibition was 32.5%.
In the case of O=C(c1ccc2c(Cl)c3c(nc2c1)CCCC3)N1CCN(c2ccc(F)cc2)CC1, the inhibition is reported as 61.5% (active).
CC(OC(=O)Cc1c(F)cccc1Cl)C(=O)NCCC1=CCCCC1 (stereo unspecified) showed an inhibition of 46.8%.
With COc1ccc2[nH]c(C)c(CCNC(=S)Nc3cc(C)cc(C)c3)c2c1 the inhibition was 17%.
In the case of Nc1ccc(C(=O)c2cccs2)cc1, the inhibition is reported as 54.2% (active).
For C/C(=C(\C#N)C(=O)NCc1ccccc1)N(C)C, the inhibition was 34.8%.
O=c1c(F)cn(C2CCCO2)c(=O)n1Cc1c(F)cccc1Cl (stereo unspecified) gave an inhibition of 33.2%.
In the case of CC(C)CC(=O)/C(=C\c1ccc(Cl)cc1Cl)n1cncn1, the inhibition is reported as 101% (active).
For S=C(NCCCc1ccccc1)Nc1ccc(Cl)cc1, the inhibition was 95.5% (active).
Compound COC(=O)c1ccccc1NC(=O)C1CCN(C(=O)c2cc(OC)cc(OC)c2)CC1 has an inhibition of 34.1%.
Work on O=[N+]([O-])c1ccc(N2CCN(c3ccc(Cl)nn3)CC2)c(Cl)c1 yielded an inhibition of 47.7%.
Work on Cc1c(C(=O)NCC2COc3ccccc3O2)oc2ccc(S(=O)(=O)N3CC(C)CC(C)C3)cc12 (stereo unspecified) yielded an inhibition of 30.4%.
For COc1ccc(OC)c(NC(=O)c2sc3nc(Cc4ccccc4)cc(C(F)(F)F)c3c2N)c1, the inhibition was 40.6%.
Compound c1ccc(COc2ccc(OCCN3CCCCC3)cc2)cc1 has an inhibition of 39.1%.
With CCCN(CCC)C(=O)Cn1c(=O)n(CCCCC(=O)NCc2ccco2)c(=O)c2ccccc21 the inhibition was 49%.
With CC(=O)c1ccc(S(=O)(=O)N2CCCC2)cc1 the inhibition was 46.1%.
With CCc1cccc2c(C(=O)COC(=O)c3ccc([N+](=O)[O-])s3)c[nH]c12 the inhibition was 95.7% (active).
With CC(C)OCCCNC(=O)c1cc2c(=O)n(C)c3ccccc3c2n1C the inhibition was 30.8%.
For O=S(=O)(/C=C/c1ccccc1)NC1CCCCCCC1, the inhibition was 66.8% (active).
For Cc1onc(-c2ccccc2Cl)c1C(=O)N1C=CC(C(F)(F)F)=NCC1, the inhibition was 77.5% (active).
For O=C(COc1cccc2ccccc12)N1CCN(c2ccccc2)CC1, the inhibition was 52% (active).
For CCN(CC)c1ccc(/C=C2/SC(=O)N(C(C)C)C2=O)o1, the inhibition was 71% (active).
With CCOC(=O)CCCNC(=O)COC(=O)c1ccc(O)cc1 the inhibition was 35.5%.
Clc1ccc(OCCCN2CCCC2)cc1Cl gave an inhibition of 40%.
Work on CCN(CC)S(=O)(=O)c1ccc2oc(C(=O)NC3CCCc4ccccc43)c(C)c2c1 (stereo unspecified) yielded an inhibition of 23.3%.
With CC1CCCN(CCCOc2ccc(Cl)cc2Br)C1 (stereo unspecified) the inhibition was 64.8% (active).
O=C1/C(=C/c2cccnc2)SC(=S)N1C1CCS(=O)(=O)C1 (stereo unspecified) gave an inhibition of 32.4%.
With COc1ccnc(N2CCN(c3ccccc3)CC2)c1C#N the inhibition was 56.4% (active).
O=c1c2c(C(F)(F)F)cc(C(F)(F)F)nc2[nH]n1-c1ccccc1 showed an inhibition of 33%.
Cc1ccsc1/C=N/NC(=O)c1ccco1 showed an inhibition of 48.5%.
With O=C1C2C3C=CC(C2C(=O)N1CCCO)C1C2C(=O)N(CCCO)C(=O)C2C31 (stereo unspecified) the inhibition was 40.4%.
